Data on eight molecules can be found in PMC5540273 (PLoS ONE, 2017).

Test systems include S6K1; SBK1; SGK2; SGK3; SGK; SIK2; SIK; SLK; SNRK; SRC; SRMS; SRPK1; SRPK2; SRPK3; STK16; STK33; STK35.
Details in all cases: concentration: 1 μM, replicates: in singlicate; n = 1
Test [1] relates to T1, RSK4(Kin.Dom.1-N-terminal).
T1 construct: gene RPS6KA6

For test [2], the system named is T2, RSK4(Kin.Dom.2-C-terminal).
T2 construct: gene RPS6KA6

The subject of another test is T3, SNARK.
T3 construct: gene NUAK2
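Further: KINOMEscan kinase panel screen.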

Take `O=C(Nc1n[nH]c2cc(-c3ccoc3)ccc12)C1CC1` [SB-738481]: the “%Inh” value in [1] is listed as 3%; in test [2] it was 1%; in the test on S6K1 it was 36%; with SBK1, 0%; in the test on SGK2, 5%; with SGK3, 28%. The “%Inh” value came out at 1% in the test on SGK; 0% in the test with SIK2; 0% in the test with SIK; 2% in the test with SLK; 25% with SNARK; 0% with SNRK. Further, the “%Inh” value in the test with SRC was 0%; in the test on SRMS it was 19%; in the test on SRPK1, 48%; in the test on SRPK2 it was 0%; in the test with SRPK3, 37%; in the test on STK16 it was 21%. In addition, the “%Inh” value with STK33 is given as 0%; with STK35, 5%.
For the molecule `O=C(Nc1cccc(-c2nn3ccccc3c2-c2ccnc(Nc3cccc(C(F)(F)F)c3)n2)c1)c1c(F)cccc1F` [GSK292658], the “%Inh” value in test [1] came out at 0%; in test [2] it was 0%; in the test on S6K1 it was 0%; with SBK1, 20%; in the test with SGK2, 0%; in the test with SGK3 it was 8%. The “%Inh” value in the test with SGK came to 11%; in the test with SIK2, 0%; in the test with SIK, 9%; with SLK, 54%; in the test with SNARK, 9%; in the test on SNRK, 15%. The “%Inh” value came to 15% in the test on SRC; 22% in the test with SRMS; 12% in the test with SRPK1; 0% with SRPK2; 17% with SRPK3; 0% in the test on STK16. The entries for the “%Inh” value in the test with STK33 and with STK35 were 4% and 20%, respectively.
As for `Cn1cc(-c2[nH]c3cc(NC(=O)[C@H](N)C4CCCCC4)cc4c3c2C=NNC4=O)cn1`, the “%Inh” value in test [1] came to 86%; in test [2], 35%; in the test with S6K1, 76%; with SBK1 it was 96.2%; with SGK2 it was 83%; in the test on SGK3 it was 99.1%. The “%Inh” value in the test on SGK was 95.7%; in the test on SIK2 it was 95.2%; in the test on SIK it was 90.8%; in the test on SLK, 14%; in the test with SNARK, 97.9%; with SNRK, 1%. For the same molecule, the “%Inh” value was 98.3% in the test with SRC; 75% in the test with SRMS; 99% with SRPK1; 77% in the test on SRPK2; 82% in the test with SRPK3; 66% in the test with STK16. The “%Inh” value in the test on STK33 is 37%; in the test on STK35, 53%.
Take `COc1ccc(CNC(=O)NC2CCN(c3ccnc(Nc4ccc(F)cc4)n3)CC2)cc1` [GSK1379788]: the “%Inh” value in test [1] is 0%; in [2], 12%; in the test on S6K1, 0%; with SBK1, 0%; with SGK2, 0%; in the test on SGK3, 0%. Besides, the “%Inh” value in the test on SGK was determined as 0%; in the test on SIK2, 0%; in the test with SIK it was 0%; with SLK it was 7%; in the test with SNARK it was 0%; in the test on SNRK it was 0%. Moreover, the “%Inh” value with SRC came out at 0%; in the test on SRMS, 0%; with SRPK1, 0%; in the test with SRPK2 it was 11%; in the test with SRPK3, 0%; with STK16, 9%. The “%Inh” value with STK33 and with STK35 was 0% each time.
As to `CCCCc1nn2ncccc2c1-c1ccnc(Nc2ccc(N3CCN(C)CC3)cc2)n1` [GW684941], the “%Inh” value is 0% in test [1]; 82% in test [2]; 0% in the test with S6K1; 30% in the test on SBK1; 0% in the test on SGK2; 0% with SGK3. Moreover, the “%Inh” value came to 24% with SGK; 84% in the test with SIK2; 83% in the test on SIK; 69% with SLK; 90.2% in the test with SNARK; 0% in the test on SNRK. For the same molecule, the “%Inh” value turned out to be 98.8% in the test with SRC; 0% in the test with SRMS; 63% with SRPK1; 6% with SRPK2; 26% with SRPK3; 86% with STK16. The “%Inh” value with STK33 was determined as 39%; in the test on STK35, 0%.
`C[C@@H]1CC[C@@H](C(=O)Nc2ccccc2)CN1c1cc(-c2ccc3c(N)n[nH]c3c2)nc(N)n1` [GSK2286062]: the “%Inh” value was found to be 0% in [1]; 17% in test [2]; 0% in the test on S6K1; 26% with SBK1; 0% in the test with SGK2; 0% in the test with SGK3. Besides, the “%Inh” value in the test with SGK worked out at 0%; in the test on SIK2 it was 0%; in the test on SIK it was 0%; with SLK, 1%; in the test on SNARK, 11%; with SNRK it was 0%. For the same molecule, the “%Inh” value turned out to be 0% in the test with SRC; 0% in the test on SRMS; 25% in the test with SRPK1; 33% in the test with SRPK2; 0% in the test on SRPK3; 8% with STK16. For the same molecule, the “%Inh” value with STK33 and in the test on STK35 was 0% throughout.
Consider `Cc1ccc(C(=O)N2CC[C@@H](O)C2)cc1-n1c(C)cc(OCc2ccc(F)cc2F)c(Br)c1=O`, for which the “%Inh” value in test [1] is 0%; in [2] it was 2%; in the test on S6K1, 0%; with SBK1, 0%; in the test on SGK2, 0%; in the test on SGK3, 0%. The “%Inh” value with SGK came out at 0%; in the test on SIK2, 27%; in the test with SIK, 4%; with SLK it was 0%; with SNARK, 0%; in the test on SNRK, 0%. Further, the “%Inh” value with SRC amounted to 97.7%; in the test on SRMS it was 0%; with SRPK1 it was 0%; in the test on SRPK2, 0%; in the test on SRPK3 it was 0%; in the test on STK16 it was 19%. Besides, the “%Inh” value is given as 2% with STK33 and 0% in the test on STK35.
`O=C(Nc1cccc(-c2nn3ccccc3c2-c2ccnc(Nc3cccc(F)c3)n2)c1)c1c(F)ccc(F)c1Cl` [GSK357952]: the “%Inh” value was found to be 4% in [1]; 0% in [2]; 2% in the test on S6K1; 12% with SBK1; 0% in the test with SGK2; 2% with SGK3. Moreover, the “%Inh” value came out at 10% with SGK; 16% in the test on SIK2; 34% in the test on SIK; 91.2% with SLK; 4% with SNARK; 17% with SNRK. The “%Inh” value in the test with SRC came out at 45%; in the test on SRMS, 28%; in the test on SRPK1 it was 45%; in the test with SRPK2, 0%; in the test with SRPK3 it was 0%; in the test on STK16 it was 0%. Besides, the figures for the “%Inh” value in the test with STK33 and in the test on STK35 were 10% and 27%, respectively.
